For test [1], the target named is Paired box protein Pax-6 (Homo sapiens) (UniProt P26367). The test can be described thus: ATG_Pax6_CIS: Attagene CIS-FACTORIAL HepG2 Assay for human Paired Box 6 (PAX6) (AID 2282956). The note with it: HepG2 CIS-FACTORIAL PAX6 reporter transcription, RNA readout; actives raise or lower the signal. In a few lines:
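Transient MRTU transfection of HepG2 → compound exposure 24 h → TriZol RNA, oligo(dT) RT → PCR, 6-FAM primer extension, HpaI cut → capillary electrophoresis; activity fitted both directions against DMSO.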

Test [2] is described as follows: ATG_PXRE_CIS: Attagene CIS-FACTORIAL HepG2 Assay for human Pregnane X Receptor Element (PXRE) (AID 2282957). The note with it: HepG2 Attagene CIS-FACTORIAL PXRE reporter, mRNA; actives raise or lower the signal. In a few lines:
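Transfect HepG2 with MRTUs (cis promoter elements); dose chemical, incubate 24 h; isolate RNA, RT with oligo(dT), PCR, 6-FAM label, HpaI cut, CE. Gain/loss fit vs DMSO.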

Test [3] can be described thus: ATG_PPRE_CIS: Attagene CIS-FACTORIAL HepG2 Assay for human Peroxisome Proliferator-activated Response Element (PPRE) (AID 2282958). The note with it: HepG2 PPRE cis-element reporter, Attagene transcription factor profiling; actives raise or lower the signal. In a few lines:
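DMSO served as negative control and baseline for bidirectional curve fitting. Signal came from PPRE-regulated reporter mRNA in HepG2 cells, measured 24 h post-dosing by RT-PCR, 6-FAM primer extension and capillary electrophoresis.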

A short description of test [4]: ATG_RORE_CIS: Attagene CIS-FACTORIAL HepG2 Assay for human RAR-related Orphan Receptor Element (RORE) (AID 2282959). The note with it: HepG2 Attagene cis-factorial RORE reporter, mRNA; actives raise or lower the signal. In a few lines: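 Transfect HepG2 with MRTUs; treat 24 h; extract RNA; RT with oligo(dT); PCR with reporter-specific primers; 6-FAM primer extension; HpaI digest 2 h at 37 C; capillary electrophoresis. Fit vs DMSO, bidirectional.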

A short description of test [5]: ATG_Sox_CIS: Attagene CIS-FACTORIAL HepG2 Assay for human SRY-box transcription factor (SOX) (AID 2282960). The note with it: HepG2 Attagene cis-factorial SOX reporter, mRNA; actives raise or lower the signal. In a few lines: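 Fluorescence-labelled cDNA fragments from reporter transcripts, sized by CE, give the signal. Cells: HepG2, transiently transfected with cis-regulated reporter units. Exposure 24 h; DMSO negative control; bidirectional curve fitting.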

Test [6] can be described thus: ATG_SREBP_CIS: Attagene CIS-FACTORIAL HepG2 Assay for human Sterol Regulatory Element Binding (SREBP) (AID 2282962). The note with it: HepG2 Attagene cis-factorial SREBP reporter, mRNA; actives raise or lower the signal. In a few lines: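 Transfected HepG2 (cis-regulated reporter library, endogenous TFs) → compound 24 h → total RNA → oligo(dT) RT → reporter-specific PCR → FAM primer extension, HpaI cut → CE fluorescence. Fit bidirectional vs DMSO.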

The nature of test [7]: ATG_TA_CIS: Attagene CIS-FACTORIAL HepG2 Assay for human TA Basal Promoter (AID 2282964). The note with it: HepG2 Attagene CIS-factorial TA basal promoter reporter; actives raise or lower the signal. In a few lines: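 Read-out: fluorescent reporter-transcript fragments resolved by capillary electrophoresis after RT-PCR and HpaI digestion. Source: HepG2 cells carrying transiently transfected multi-reporter cis constructs, treated 24 h. Endpoint fitted bidirectionally relative to DMSO.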

A short description of test [8]: ATG_TCF_b_cat_CIS: Attagene CIS-FACTORIAL HepG2 Assay for human T-Cell-Factor with beta-catenin (TCF/b-cat) (AID 2282965). The note with it: HepG2 TCF/beta-catenin cis-reporter transcription, actives raise or lower the signal. In a few lines: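 HepG2, transient MRTU transfection, cis-element-driven reporters (endogenous TFs). 24 h compound exposure. Readout: reporter mRNA by RT-PCR + 6-FAM primer extension, HpaI digest, capillary electrophoresis. Gain/loss fit vs DMSO baseline.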

A short description of test [9]: ATG_TAL_CIS: Attagene CIS-FACTORIAL HepG2 Assay for human TAL Basal Promoter (AID 2282966).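 Further: background control endpoint measuring basal TAL promoter reporter mRNA not a specific factor.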 The note with it: HepG2 Attagene cis-factorial TAL promoter reporter; actives raise or lower the signal. In a few lines:
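Fluorescence of labelled reporter cDNA fragments, resolved by capillary electrophoresis, gave the readout. Human HepG2 liver cells carried transiently transfected cis-element reporter units and were treated for 24 hours; activity was fitted bidirectionally against DMSO.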

The nature of test [10]: ATG_TGFb_CIS: Attagene CIS-FACTORIAL HepG2 Assay for human Transforming Growth Factor (TGF) (AID 2282967). The note with it: HepG2 Attagene CIS TGFb reporter, mRNA transcription; actives raise or lower the signal. In a few lines:
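Transient MRTU transfection of HepG2 (FuGene 6). Dose 24 h. TriZol RNA, oligo(dT) RT, PCR, 6-FAM primer extension, HpaI cut, CE. Bidirectional fit, DMSO = baseline.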

Test [11] is described as follows: ATG_VDRE_CIS: Attagene CIS-FACTORIAL HepG2 Assay for human Vitamin D Receptor Element (VDRE) (AID 2282968). The note with it: HepG2 VDRE cis-reporter transcription, actives raise or lower the signal. In a few lines: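 Cell-based multiplexed reporter format in human liver HepG2 cells, 24 h post-dose. Fluorescence from capillary electrophoresis of reporter cDNA gives the signal, with DMSO as negative control and baseline.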

In test [12] the target is X-box-binding protein 1 (Homo sapiens) (UniProt P17861). Put plainly: ATG_Xbp1_CIS: Attagene CIS-FACTORIAL HepG2 Assay for human X-box Binding Protein 1 (XBP1) (AID 2282972). The note with it: HepG2 XBP1 cis-element reporter, Attagene multiplex; actives raise or lower the signal. In a few lines:
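HepG2, transient MRTU transfection (cis-promoter driven), 24 h compound exposure. Total RNA → oligo(dT) RT → PCR → 6-FAM labeling → HpaI cut → CE. Bidirectional fit vs DMSO.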

Test [13] in a line: ATG_GAL4_TRANS: Attagene TRANS-FACTORIAL HepG2 Assay for GAL4 (Internal Marker) (AID 2282976; active means hit-call score of the fitted dose curve at least 0.9, where 1 is the maximum). The note with it: HepG2 Attagene TRANS GAL4 internal marker reporter. In a few lines: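 First, HepG2 cells were transfected with reporter units under GAL4-UAS control. Next, they were treated with chemical for 24 h. Finally, RNA was reverse-transcribed, PCR-amplified, FAM-labelled and resolved by capillary electrophoresis, with induction scored against DMSO.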

The target in test [14] is Estrogen-related receptor gamma (Homo sapiens) (UniProt P62508). The test can be described thus: ATG_ERRg_TRANS: Attagene TRANS-FACTORIAL HepG2 Assay for human Estrogen-Related Receptor gamma (ERRg) (AID 2282977; active means hit-call score of the fitted dose curve at least 0.9, where 1 is the maximum;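 further: hits increase reporter signal over DMSO so potencies reflect activators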). The note with it: HepG2 Attagene TRANS reporter, ERRg transactivation. In a few lines:
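HepG2 cells transiently transfected with multiplexed GAL4-UAS reporter units and chimeric NR-Gal4 constructs were exposed to test chemicals for 24 h. Reporter mRNA was measured by RT-PCR, 6-FAM primer extension, HpaI digestion and capillary electrophoresis; gain-of-signal versus DMSO.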

Test [15] concerns the target Transcription factor Sp1 (Homo sapiens) (UniProt P08047). The test can be described thus: ATG_Sp1_CIS: Attagene CIS-FACTORIAL HepG2 Assay for human Specificity Protein 1 (Sp1) (AID 2282961). The note with it: HepG2 Sp1 cis-reporter transcription, actives raise or lower the signal. In a few lines:
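Chemicals are dosed onto HepG2 cells transfected with multiple cis-promoter reporter constructs, and after 24 h reporter RNA is reverse-transcribed, PCR-amplified and resolved by capillary electrophoresis for fluorescence quantitation; activity is scored up or down against DMSO.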

In test [16] the target is Signal transducer and activator of transcription 3 (Homo sapiens) (UniProt P40763). The test can be described thus: ATG_STAT3_CIS: Attagene CIS-FACTORIAL HepG2 Assay for human Signal Transducer and Activator of Transcription 3 (STAT3) (AID 2282963). The note with it: HepG2, Attagene cis-factorial STAT3 reporter transcription; actives raise or lower the signal. In a few lines: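 Values derive from bidirectional fits relative to DMSO of reporter mRNA levels, measured by RT-PCR with capillary electrophoresis, in HepG2 cells carrying transiently transfected cis-regulated reporter units and exposed 24 h.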

Test [17] has as its target Estrogen receptor (Homo sapiens) (UniProt P03372). The test can be described thus: ATG_ERa_TRANS: Attagene TRANS-FACTORIAL HepG2 Assay for human Estrogen Receptor alpha (ERa) (AID 2282970; active means hit-call score of the fitted dose curve at least 0.9, where 1 is the maximum). The note with it: HepG2 Attagene TRANS ERa GAL4 reporter, mRNA. In a few lines:
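Human liver HepG2, transient transfection of multiple GAL4-UAS reporter units; TRANS format (exogenous NR-Gal4 chimera). 24 h dosing. Readout: reporter mRNA, RT-PCR, 6-FAM primer extension, HpaI digest, capillary electrophoresis. Positive direction vs DMSO.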

The target of test [18] is Nuclear receptor subfamily 1 group I member 3 (Homo sapiens) (UniProt Q14994). Put plainly: ATG_CAR_TRANS: Attagene TRANS-FACTORIAL HepG2 Assay for human Constitutive Androstane Receptor (CAR) (AID 2282969; active means hit-call score of the fitted dose curve at least 0.9, where 1 is the maximum;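 further: activators raise reporter mRNA above DMSO so AC50 marks induction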). The note with it: HepG2 Attagene TRANS-FACTORIAL CAR reporter. In a few lines:
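HepG2 cells transiently transfected with GAL4-UAS reporter units; TRANS format reads activity of exogenous chimeric NR-Gal4 protein. After 24 h dosing, reporter mRNA quantified by RT-PCR, 6-FAM labelling and capillary electrophoresis; gain of signal fitted against DMSO.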

The nature of test [19]: ATG_M_19_TRANS: Attagene TRANS-FACTORIAL HepG2 Assay for M19 Transcription Factor (Internal Marker) (AID 2282974; active means hit-call score of the fitted dose curve at least 0.9, where 1 is the maximum). The note with it: HepG2 Attagene TRANS-FACTORIAL M19 internal marker reporter. In a few lines: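 Multiplexed TRANS format: HepG2 liver cells bearing transient GAL4-UAS reporter units, chemical treatment 24 h, reporter transcripts quantified by RT-PCR plus capillary electrophoresis. DMSO defines baseline.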

Inconclusive results are not listed. The source made the active and inactive calls. How the source made its calls, unless noted: active means hit-call score of the fitted dose curve at least 0.9, where 1 is the maximum; inactive means score below 0.9.

The AC50 is the concentration at which the activity in the assay is half-maximal.

X-box-binding protein 1 (Homo sapiens), sequence (P17861 whole entry, looked up): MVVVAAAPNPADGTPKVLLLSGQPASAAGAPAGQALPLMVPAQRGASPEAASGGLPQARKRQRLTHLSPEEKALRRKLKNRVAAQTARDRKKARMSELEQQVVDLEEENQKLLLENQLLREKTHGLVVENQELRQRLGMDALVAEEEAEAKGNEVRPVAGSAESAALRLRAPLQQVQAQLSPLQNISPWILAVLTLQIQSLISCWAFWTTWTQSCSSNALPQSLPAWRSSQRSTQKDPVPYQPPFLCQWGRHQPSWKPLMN
Paired box protein Pax-6 (Homo sapiens), sequence (P26367 whole entry, looked up): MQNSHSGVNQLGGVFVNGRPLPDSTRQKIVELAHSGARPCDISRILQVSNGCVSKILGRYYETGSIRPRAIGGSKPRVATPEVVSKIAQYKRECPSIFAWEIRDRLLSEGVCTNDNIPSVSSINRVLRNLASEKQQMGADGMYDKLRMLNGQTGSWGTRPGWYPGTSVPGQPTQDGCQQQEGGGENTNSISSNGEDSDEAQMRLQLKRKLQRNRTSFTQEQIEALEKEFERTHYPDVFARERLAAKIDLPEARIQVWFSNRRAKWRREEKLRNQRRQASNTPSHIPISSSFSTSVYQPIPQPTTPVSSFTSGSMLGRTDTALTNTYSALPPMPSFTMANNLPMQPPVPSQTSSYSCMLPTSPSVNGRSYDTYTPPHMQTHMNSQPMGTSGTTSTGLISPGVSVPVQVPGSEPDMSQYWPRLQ
Transcription factor Sp1 (Homo sapiens), sequence (P08047 whole entry, looked up): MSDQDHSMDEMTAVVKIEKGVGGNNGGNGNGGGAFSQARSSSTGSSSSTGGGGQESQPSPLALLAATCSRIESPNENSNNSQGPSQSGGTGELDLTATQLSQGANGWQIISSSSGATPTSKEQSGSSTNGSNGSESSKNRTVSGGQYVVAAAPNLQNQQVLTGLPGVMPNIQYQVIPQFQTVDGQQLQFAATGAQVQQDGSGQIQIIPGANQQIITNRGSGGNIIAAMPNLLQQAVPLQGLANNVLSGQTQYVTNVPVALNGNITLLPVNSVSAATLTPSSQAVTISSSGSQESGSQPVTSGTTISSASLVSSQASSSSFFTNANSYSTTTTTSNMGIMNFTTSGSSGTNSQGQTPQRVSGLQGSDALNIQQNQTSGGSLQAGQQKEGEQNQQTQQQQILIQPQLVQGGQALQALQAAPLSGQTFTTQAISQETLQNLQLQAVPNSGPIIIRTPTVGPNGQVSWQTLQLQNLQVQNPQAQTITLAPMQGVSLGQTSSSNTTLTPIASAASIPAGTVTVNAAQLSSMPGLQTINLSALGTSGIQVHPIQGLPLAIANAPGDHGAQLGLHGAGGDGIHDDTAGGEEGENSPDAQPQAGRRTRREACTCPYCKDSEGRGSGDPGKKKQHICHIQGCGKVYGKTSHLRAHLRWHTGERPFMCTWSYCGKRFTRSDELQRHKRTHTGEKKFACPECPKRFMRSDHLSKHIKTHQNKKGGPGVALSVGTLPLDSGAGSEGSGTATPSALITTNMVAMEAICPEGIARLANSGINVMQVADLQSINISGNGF
Estrogen receptor (Homo sapiens), sequence (P03372 whole entry, looked up, the tested form may be a part): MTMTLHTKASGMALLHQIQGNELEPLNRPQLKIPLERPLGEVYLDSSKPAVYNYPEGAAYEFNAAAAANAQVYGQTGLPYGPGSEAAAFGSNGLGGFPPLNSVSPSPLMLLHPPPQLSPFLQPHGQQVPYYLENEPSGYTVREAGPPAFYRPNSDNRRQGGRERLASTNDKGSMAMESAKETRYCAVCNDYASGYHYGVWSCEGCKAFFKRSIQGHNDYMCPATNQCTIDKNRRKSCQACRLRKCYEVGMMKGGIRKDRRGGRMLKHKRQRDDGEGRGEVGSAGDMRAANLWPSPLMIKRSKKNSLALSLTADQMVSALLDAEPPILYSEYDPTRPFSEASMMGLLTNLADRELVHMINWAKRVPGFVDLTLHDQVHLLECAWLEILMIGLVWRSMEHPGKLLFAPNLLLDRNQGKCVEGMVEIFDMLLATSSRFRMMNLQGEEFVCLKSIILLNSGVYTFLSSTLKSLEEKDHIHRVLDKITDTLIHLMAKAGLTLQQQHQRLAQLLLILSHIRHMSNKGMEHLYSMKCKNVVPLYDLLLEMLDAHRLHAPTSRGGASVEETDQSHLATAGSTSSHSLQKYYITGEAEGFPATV
Signal transducer and activator of transcription 3 (Homo sapiens), sequence (P40763 whole entry, looked up): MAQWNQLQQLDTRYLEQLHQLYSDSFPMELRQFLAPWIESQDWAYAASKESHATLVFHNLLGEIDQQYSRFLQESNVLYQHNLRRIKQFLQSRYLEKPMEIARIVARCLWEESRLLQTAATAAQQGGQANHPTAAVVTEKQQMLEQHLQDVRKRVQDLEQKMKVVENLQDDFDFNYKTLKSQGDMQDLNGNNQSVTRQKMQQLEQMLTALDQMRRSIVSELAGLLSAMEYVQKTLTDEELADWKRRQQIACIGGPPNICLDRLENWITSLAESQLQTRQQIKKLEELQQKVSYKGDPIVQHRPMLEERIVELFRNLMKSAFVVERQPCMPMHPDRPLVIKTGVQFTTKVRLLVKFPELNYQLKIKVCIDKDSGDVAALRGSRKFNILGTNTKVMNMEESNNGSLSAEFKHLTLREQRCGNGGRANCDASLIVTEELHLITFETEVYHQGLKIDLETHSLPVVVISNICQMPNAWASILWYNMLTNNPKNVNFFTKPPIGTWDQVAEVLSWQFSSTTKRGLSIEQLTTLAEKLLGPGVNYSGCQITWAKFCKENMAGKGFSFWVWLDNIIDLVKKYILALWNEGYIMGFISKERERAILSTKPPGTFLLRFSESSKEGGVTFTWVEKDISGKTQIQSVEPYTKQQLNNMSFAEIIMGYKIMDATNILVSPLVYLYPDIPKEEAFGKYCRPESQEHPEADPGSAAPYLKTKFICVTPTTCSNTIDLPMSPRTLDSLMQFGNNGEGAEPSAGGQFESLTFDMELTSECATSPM
Estrogen-related receptor gamma (Homo sapiens), sequence (P62508 whole entry, looked up, the tested form may be a part): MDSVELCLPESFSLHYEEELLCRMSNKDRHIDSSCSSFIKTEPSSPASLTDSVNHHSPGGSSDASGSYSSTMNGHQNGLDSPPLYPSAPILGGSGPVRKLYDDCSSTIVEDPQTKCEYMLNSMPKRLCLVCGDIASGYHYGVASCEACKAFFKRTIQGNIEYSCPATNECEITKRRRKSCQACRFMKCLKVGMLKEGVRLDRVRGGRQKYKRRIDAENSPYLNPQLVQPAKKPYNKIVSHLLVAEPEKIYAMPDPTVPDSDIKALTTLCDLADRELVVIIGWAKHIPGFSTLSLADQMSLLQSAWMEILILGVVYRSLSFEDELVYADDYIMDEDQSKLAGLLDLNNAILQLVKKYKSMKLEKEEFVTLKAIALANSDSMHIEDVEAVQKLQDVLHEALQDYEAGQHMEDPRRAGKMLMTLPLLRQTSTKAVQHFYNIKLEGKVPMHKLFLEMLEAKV
Nuclear receptor subfamily 1 group I member 3 (Homo sapiens), sequence (Q14994 whole entry, looked up, the tested form may be a part): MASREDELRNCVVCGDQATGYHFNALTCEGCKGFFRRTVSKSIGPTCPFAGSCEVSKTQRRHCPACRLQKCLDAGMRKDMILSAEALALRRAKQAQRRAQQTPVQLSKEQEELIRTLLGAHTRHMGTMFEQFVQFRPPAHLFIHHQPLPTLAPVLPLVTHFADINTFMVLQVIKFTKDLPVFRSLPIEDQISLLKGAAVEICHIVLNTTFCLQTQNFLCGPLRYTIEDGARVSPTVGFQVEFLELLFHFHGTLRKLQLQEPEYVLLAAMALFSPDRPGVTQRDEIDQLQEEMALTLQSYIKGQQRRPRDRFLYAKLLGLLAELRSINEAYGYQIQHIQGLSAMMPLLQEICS

`Cc1ccccc1C`: the compound was classed as inactive in [1], in test [3], in test [4], in test [5], in test [6] and in test [7]. The result in [8], in test [9], in [10], in test [11], in test [12] and in [13] was inactive. Besides, the compound was classed as inactive in test [14]. For the same compound, in test [2], the AC50 was 36.5 µM (active).
As to `CN(C)c1ccc(N=Nc2ccccc2C(=O)O)cc1`, the half-maximal activity concentration (AC50) was 35.1 µM (active) in test [1]; 26.3 µM (active) in [2]; 17.8 µM (active) in test [3]; 24.9 µM (active) in [5]; 40.8 µM (active) in test [15]; 31.4 µM (active) in test [8]. In addition, the AC50 in test [11] is 16.4 µM (active); in [12], 9.33 µM (active). In addition, the call in [4], in test [16], in [7], in test [9], in [10] and in test [17] was inactive.
For the compound `CCCCCC(C)O` (stereo not given), the result in test [1], in test [2], in [3], in test [4], in test [5] and in [15] was inactive. Besides, the call in test [16], in test [7], in test [8], in [9], in test [10] and in test [11] was inactive. The compound was called inactive in test [17] and in test [13].
Turning to `C=C1[C@H]2CC[C@@H]3[C@H]2C(C)(C)CCC[C@]13C`, the call in test [1], in [3], in [5], in test [15], in [6] and in test [16] was inactive. The result in test [7], in test [8], in [9], in test [10], in [18] and in test [12] was inactive. Besides, the compound was classed as inactive in test [19]. Further, the half-maximal activity concentration (AC50) in test [2] is 5.34 µM (active); in test [17] it was 18.9 µM (active).
For the compound `CC(=O)OC1C2(C)CCC(C2)C1(C)C` (stereo not given), the outcome in [1], in [2], in [3], in test [5], in [15] and in test [16] was inactive. For the same compound, the compound was classed as inactive in test [7], in test [8], in test [9], in [10], in test [17] and in test [12]. The result in [14] was inactive.
